Inconclusive results are not listed. A call without a number means that no potency is given here. Some structures have more than one record in an assay (separate samples or runs), and their calls can disagree. Activity calls are given as the source filed them. Unless noted, calls follow the shape of the dose curve; as a rule, active = well fitted curve in the direction sought with a large enough effect; inconclusive = small, poorly fitted or top-dose-only effect, or another doubt; inactive = no such curve, though single readings can be large; an effect the other way counts as inactive or inconclusive.
Experiments:
[1] = target: Calcium and integrin-binding protein 1 (Homo sapiens) (UniProt Q99828); assay: Primary qHTS for Identification of Calcium Integrin Binding Protein 1 (CIB1) Competitor (AID 1508620); also: potency is read from the fitted curve at half-maximal effect
Method in brief: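 Fluorescence polarization competition: CIB1-GST (1 uM final) preincubated with compound 15 min at room temperature, then FITC-labeled alphaIIb peptide (100 nM final) added for another 15 min. Polarization read at Ex 480/Em 540.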

[2] = Primary qHTS for small molecule stabilizers of the endoplasmic reticulum resident proteome: Secreted ER Calcium Modulated Protein (SERCaMP) assay (AID 1508630)
Method in brief: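 GLuc-SERCaMP-expressing SH-SY5Y cells, pretreated 16 h with compound, are challenged with thapsigargin to empty ER calcium stores; after 4 h, coelenterazine is added directly to the medium and luminescence is imaged.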

[3] = target: Cytochrome P450 2C9 (Homo sapiens) (UniProt P11712); assay: Cytochrome P450 family 2 subfamily C member 9 (CYP2C9) small molecule antagonists: luciferase biochemical (cell-free) qHTS assay (AID 1645842; active = well fitted curve in the direction sought with a large enough effect in the repeat runs; an effect the other way counts as inactive or inconclusive; also: nearly all actives have a fitted effect of over 55% in size; also: potency is read from the fitted curve at half-maximal effect)
Method in brief: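 Luminescence, after 20 min with luciferin detection reagent, reflected CYP2C9 turnover during a 1 h NADPH-driven reaction at 37C. Enzyme-substrate mix contained 0.4% bovine serum albumin and was preincubated with compound 10 min at room temperature.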

[4] = Primary qHTS for inhibitors of nuclear receptor binding SET domain protein 2 (NSD2) in an isogenic RCH-ACV NSD2 p.E1099K mutant (9B) (AID 1645876); also: nearly all actives have a fitted effect of over 70% in size; also: potency is read from the fitted curve at half-maximal effect
[5] = target: N-terminal Xaa-Pro-Lys N-methyltransferase 1 (Homo sapiens) (UniProt Q9BV86); assay: Confirmatory qHTS for Inhibitors of N-terminal methyltransferase 1 (NTMT1): MTaseGlo Assay (AID 1645874); also: potency is read from the fitted curve at half-maximal effect; nearly all actives have a fitted effect of over 65% in size
Method in brief: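 Compounds are incubated with 125 nM NTMT1 and 100 uM SAM for 15 min before the SPKRIA peptide (1 uM) starts a 30 min room-temperature methylation. SAH is measured by coupled luciferase luminescence and curves fitted to a Hill equation.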

[6] = Primary qHTS for inhibitors of nuclear receptor binding SET domain protein 2 (NSD2) in an RCH-ACV wild type WT cells (2C) (AID 1645877); also: nearly all actives have a fitted effect of over 70% in size; also: potency is read from the fitted curve at half-maximal effect

Sequence of Cytochrome P450 2C9 (Homo sapiens) (P11712 whole entry, looked up): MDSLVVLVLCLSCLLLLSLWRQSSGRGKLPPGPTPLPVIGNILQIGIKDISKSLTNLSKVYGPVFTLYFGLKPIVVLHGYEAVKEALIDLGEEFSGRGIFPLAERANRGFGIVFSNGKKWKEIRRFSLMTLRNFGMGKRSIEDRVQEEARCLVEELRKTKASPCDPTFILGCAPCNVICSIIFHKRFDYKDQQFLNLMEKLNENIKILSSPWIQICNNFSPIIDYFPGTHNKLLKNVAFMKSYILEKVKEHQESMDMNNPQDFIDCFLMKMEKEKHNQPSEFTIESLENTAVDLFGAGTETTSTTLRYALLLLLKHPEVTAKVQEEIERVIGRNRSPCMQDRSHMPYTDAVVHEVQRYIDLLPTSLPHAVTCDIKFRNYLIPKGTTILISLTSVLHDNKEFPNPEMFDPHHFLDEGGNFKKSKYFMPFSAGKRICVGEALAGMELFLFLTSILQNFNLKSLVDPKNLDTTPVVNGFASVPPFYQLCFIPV
Sequence of Calcium and integrin-binding protein 1 (Homo sapiens) (Q99828 whole entry, looked up): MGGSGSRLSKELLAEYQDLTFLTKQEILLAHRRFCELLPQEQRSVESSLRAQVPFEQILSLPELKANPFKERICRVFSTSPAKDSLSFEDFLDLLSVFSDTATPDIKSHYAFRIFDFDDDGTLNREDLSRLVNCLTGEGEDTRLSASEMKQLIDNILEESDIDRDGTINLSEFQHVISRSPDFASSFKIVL
Sequence of N-terminal Xaa-Pro-Lys N-methyltransferase 1 (Homo sapiens) (Q9BV86 whole entry, looked up): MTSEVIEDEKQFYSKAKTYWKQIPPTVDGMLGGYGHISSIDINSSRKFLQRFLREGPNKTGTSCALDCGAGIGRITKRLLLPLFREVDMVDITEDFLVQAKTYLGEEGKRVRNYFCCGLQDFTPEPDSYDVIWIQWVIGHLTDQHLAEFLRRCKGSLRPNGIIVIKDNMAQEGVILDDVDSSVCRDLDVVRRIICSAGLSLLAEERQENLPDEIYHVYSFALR

Compound | Potency [1] | Potency [2] | Potency [3] | Potency [4] | Potency [5] | Potency [6]
Cc1ccccc1C(C(=O)NC1CCCCC1)N(C(=O)CNc1ccc(C#N)cc1)c1cccc(F)c1 (configuration not stated) | inactive | inactive | 1340 nM (active) | inactive | – | –
Nc1[nH]nc2nnc(-c3c(-c4ccccc4)nn4ccccc34)cc12 | – | – | – | – | 11200 nM (active) | –
CCC[C@H](N[C@@H](C)C(=O)N1[C@@H]2CCCC[C@H]2C[C@H]1C(=O)O)C(=O)OCC | inactive | inactive | – | inactive | – | inactive
CC[C@@H]([C@H](C)O)n1ncn(-c2ccc(N3CCN(c4ccc(OCC5CO[C@@](Cn6cncn6)(c6ccc(F)cc6F)C5)cc4)CC3)cc2)c1=O (some centres not stated) | inactive | inactive | – | inactive | – | inactive
COc1ccc2nc3cc(Cl)ccc3c(Nc3cc(CN4CCCC4)c(O)c(CN4CCCC4)c3)c2n1 | inactive | inactive | – | 2.95 µM (active) | – | 2.95 µM (active)
CC(=O)NCCC(=O)N[C@@H](CCC(N)=O)C(=O)N[C@@H](CO)C(=O)N[C@@H](CCC(N)=O)C(=O)N[C@@H](CCC(N)=O)C(=O)N[C@H](C(=O)N[C@@H](Cc1ccccc1)C(=O)N[C@]1(C)CCCCCCC=CCCC[C@@](C)(C(=O)N[C@@H](CCC(N)=O)C(=O)N[C@@H](CC(N)=O)C(N)=O)NC(=O)[C@H](CC(C)C)NC(=O)[C@H](CC(C)C)NC(=O)[C@@H](CCCNC(=N)N)NC(=O)[C@H](Cc2c[nH]c3ccccc23)NC(=O)[C@H](CC(C)C)NC(=O)[C@H](CC(N)=O)NC1=O)[C@H](C)O | inactive | inactive | – | inactive | – | inactive
Cc1nc(NC(=O)N2CCC[C@@H]2C(N)=O)sc1-c1csc(C(C)(C)C)n1 | inactive | inactive | – | 7.31 µM (active) | – | 7.31 µM (active)
N#Cc1ccc(Oc2ccc3c(c2)COB3O)cc1 | inactive | inactive | – | 5.9 µM (active) | – | 6.61 µM (active)
CN[C@@H]1CN(c2ccc3c(=O)c(C(=O)O)cn(-c4nccs4)c3n2)C[C@@H]1OC | inactive | inactive | – | 0.102 µM (active) | – | 0.0645 µM (active)
O=C(O)CCC=CCC[C@@H]1[C@H](N2CCCCC2)[C@@H](O)C[C@@H]1OCc1ccc(-c2ccccc2)cc1 | inactive | inactive | – | inactive | – | inactive
Cc1cc2c(cc1C1(c3ccc(C(=O)O)cn3)CC1)C(C)(C)CCC2(C)C | inactive | inactive | – | inactive | – | inactive
NC(=O)c1ccc(N(C(N)=O)c2c(F)cccc2F)nc1-c1ccc(F)cc1F | inactive | inactive | – | inactive | – | inactive
CN(C)c1ccccc1CN1CCCN(Cc2ccccc2N(C)C)C1c1ccncc1 | inactive | inactive | – | 14.8 µM (active) | – | 10.5 µM (active)
NCC1CCC(C(=O)O)CC1 (configuration not stated) | inactive | inactive | – | inactive | – | inactive
CN1CCN2c3ncccc3Cc3ccccc3C2C1 (configuration not stated) | inactive | inactive | – | inactive | – | inactive
CC(C)[C@H](O)C(=O)N[C@@H](C)C(=O)N[C@@H]1C(=O)N(C)CCc2ccccc21 | inactive | inactive | – | inactive | – | inactive
COC(=O)Nc1ccc(-c2nc(N3CCOCC3)c3cnn(C4CCN(C(=O)OC)CC4)c3n2)cc1 | inactive | inactive | – | 1.05 µM (active) | – | 0.742 µM (active)
Cc1ccc(C(=O)N(CCCN)[C@@H](c2oc3cc(Cl)ccc3c(=O)c2Cc2ccccc2)C(C)C)cc1 | inactive | inactive | – | 0.0332 µM (active) | – | 0.0263 µM (active)
CC[C@H](C)n1cc(C)c2c(C(=O)NCc3c(C)cc(C)[nH]c3=O)cc(-c3ccc(N4CCNCC4)nc3)cc21 | inactive | inactive | – | 18.6 µM (active) | – | 16.6 µM (active)
CCOc1ccccc1N=Nc1c(C)[nH]n(-c2nc(-c3ccccc3)cs2)c1=O | inactive | inactive | – | inactive | – | inactive
C#CCN(C)CC1=Cc2ccccc2Oc2ccccc21 | inactive | inactive | – | inactive | – | inactive

Compound | Potency [1] | Potency [2] | Potency [3] | Potency [4] | Potency [5] | Potency [6]
C[C@@]1(C(=O)Nc2ccc(F)nc2)CCCN1c1nc(Nc2cc(C3CC3)[nH]n2)c2cccn2n1 | inactive | inactive | – | 2.95 µM (active) | – | 2.63 µM (active)
CC(NCCc1ccc(O)cc1)C(O)c1ccc(O)cc1 (configuration not stated) | inactive | inactive | – | inactive | – | inactive
COc1cc2ncn(-c3cc(OCc4ccccc4S(C)(=O)=O)c(C#N)s3)c2cc1OC | inactive | inactive | – | inactive | – | inactive
Cc1cccc(Nc2nc(N[C@@H]3CCCC[C@H]3N)ncc2C(N)=O)c1 | inactive | inactive | – | 1.48 µM (active) | – | 1.48 µM (active)
CO[C@@H]1C(N(C)C(=O)c2ccccc2)C[C@H]2O[C@]1(C)n1c3ccccc3c3c4c(c5c6ccccc6n2c5c31)C(=O)NC4=O (some centres not stated) | 19200 nM (active) | inactive | – | 1.66 µM (active) | – | 1.32 µM (active)
COC(=O)[C@H](c1ccccc1Cl)N1CCc2sccc2C1 | inactive | inactive | – | inactive | – | inactive
COc1cc2c(cc1OC)CC(=O)N(CCCN(C)C[C@H]1Cc3cc(OC)c(OC)cc31)CC2 | inactive | inactive | – | inactive | – | inactive
CC(C)C[C@@H](N)[C@H](O)C(=O)N[C@H](C(=O)N[C@H](C(=O)N[C@@H](CC(=O)O)C(=O)O)C(C)C)C(C)C | inactive | inactive | – | inactive | – | inactive
COc1ccc(-c2oc3c(CC=C(C)C)c(O)cc(O)c3c(=O)c2O)cc1 | inactive | inactive | – | inactive | – | inactive
O=C1CCCC(=O)C1C(=O)c1ccc(C(F)(F)F)cc1[N+](=O)[O-] | inactive | inactive | – | inactive | – | inactive
N#CC1(c2cccc(C(=O)Nc3cc(Oc4ccc5nc(NC(=O)C6CC6)sc5n4)ccc3F)c2Cl)CC1 | inactive | inactive | – | 1.83 µM (active) and inactive | – | 3.65 µM (active) and inactive
Nc1nc(Cl)nc2c1ncn2[C@@H]1O[C@H](CO)[C@@H](O)[C@H]1F | inactive | inactive | – | 0.0231 µM (active) | – | 0.0206 µM (active)
CC(C)(F)C[C@H](N[C@@H](c1ccc(-c2ccc(S(C)(=O)=O)cc2)cc1)C(F)(F)F)C(=O)NC1(C#N)CC1 | inactive | inactive | – | inactive | – | inactive
Nc1ncnc2c1ncn2[C@@H]1O[C@H](CO)[C@@H](O)[C@@H]1O | inactive | inactive | – | 16.6 µM (active) | – | 16.6 µM (active)
CCN(CCO)CCCOc1ccc2c(Nc3cc(CC(=O)Nc4cccc(F)c4)[nH]n3)ncnc2c1 | inactive | inactive | – | 5.9 µM (active) | – | 0.132 µM (active)
CN(C)CCN(C)C(=O)c1ccc(NC(=O)Nc2ccc(-c3nc(N4CCOCC4)c4ccn(CC(F)(F)F)c4n3)cc2)cc1 | inactive | inactive | – | 0.0209 µM (active) | – | 0.0186 µM (active)
COc1ccc(CCN(C)CCCOc2ccc(S(=O)(=O)c3[nH]c4ccccc4c3C(C)C)cc2)cc1OC | inactive | inactive | – | 13.2 µM (active) | – | 16.6 µM (active)
CC(C)C[C@@H](C(=O)N[C@H](C(=O)OC1CCCC1)c1ccccc1)[C@H](O)C(=O)NO | inactive | – | 5350 nM (active) | 14.8 µM (active) | – | –
O=C1CN2Cc3c(ccc(Cl)c3Cl)N=C2N1 | inactive | inactive | – | inactive | – | inactive
COc1nc(C)cnc1NS(=O)(=O)c1cccnc1-c1ccc(-c2nnco2)cc1 | inactive | inactive | – | inactive | – | inactive
CNc1nc(Nc2ccc(C(=O)N3CCOCC3)cc2OC)ncc1Cl | inactive | – | inactive | – | – | –

— PubChem BioAssay (NCATS)
